From PubChem
p53 reactivator: re-activators of mutant p53; 320,000 tested, 0.063% active; Potency, µM (series often up to 92.2 µM), most hits filed as activators; H1299 p53-A138V BP100-luciferase reporter, luminescence, 24 h; also: nearly all actives have a fitted effect of over 45% in size
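H1299 (p53-null), stable ts p53-A138V + BP100-Luc; 1000 cells/well, Opti-MEM/10% FBS; cpd 4 pt, 1:5; 24 h, 37 deg C, 5% CO2; detection reagent 10 min RT; luminescence.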
LDHA inh: LDHA (human) enzyme inhibition | P00338 | purified LDHA, NADH/diaphorase-resazurin fluorescence; stronger effect = lower value | activity change, % (values are at about 110 or 230 µM) | 480,000 tested, 0.15% active | AID 1347041; in the data active = activity change below about -30%; inconclusive = mostly about -25% to -30%
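LDH5 2 nM; NADH 0.06 mM, pyruvate 0.2 mM; 200 mM Tris pH 7.4, EDTA, Tween-20; 5 min RT. Detection: diaphorase 0.133 mg/mL + resazurin 37 µM, fluorescence ex540/em590 at 0 and 20 min; normalized to enzyme-free and DMSO wells.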
ClpP mod: qHTS Assay for Activators of ClpP; purified B. subtilis ClpP, FRET peptide cleavage, 20 min; Potency, µM (top dose mostly 57.5 µM); 340,000 tested, 1.9% active; ATP-dependent Clp protease proteolytic subunit (Bacillus subtilis (strain 168)), P80244; active = well fitted falling curve with a large enough effect; inconclusive = small, poorly fitted or top-dose-only effect; inactive = no such curve, though single readings can be large or run the other way; also: the source files actives as falling curves though it sought activators and does not explain the sign; nearly all actives have a fitted effect of over 65% in size
Target sequence (P80244 whole entry, looked up): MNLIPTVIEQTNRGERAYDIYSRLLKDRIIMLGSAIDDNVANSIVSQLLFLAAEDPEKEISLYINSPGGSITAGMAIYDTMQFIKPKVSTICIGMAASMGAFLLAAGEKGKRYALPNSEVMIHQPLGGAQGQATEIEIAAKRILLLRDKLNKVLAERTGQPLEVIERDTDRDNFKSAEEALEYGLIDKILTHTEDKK
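Buffer: 100 mM Tris/HCl pH8, 100 mM KCl, 0.05% low protease BSA, 2.5% glycerol, 0.01% Tween-20. ClpP 10 microg/mL final; 20 min RT; delta FRET normalized to ADEP and DMSO controls.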
GLP1R ag: agonists of human GLP-1 receptor. P43220. HEK293 GLP-1R CRE-luciferase, luminescence, 4-6 h; cells express a hypersensitive GLP-1R form. Potency, µM (highest dose often 45.6 µM), most hits filed as activators. 380,000 tested, 0.007% active. AID 624172
Target sequence (P43220 whole entry, looked up): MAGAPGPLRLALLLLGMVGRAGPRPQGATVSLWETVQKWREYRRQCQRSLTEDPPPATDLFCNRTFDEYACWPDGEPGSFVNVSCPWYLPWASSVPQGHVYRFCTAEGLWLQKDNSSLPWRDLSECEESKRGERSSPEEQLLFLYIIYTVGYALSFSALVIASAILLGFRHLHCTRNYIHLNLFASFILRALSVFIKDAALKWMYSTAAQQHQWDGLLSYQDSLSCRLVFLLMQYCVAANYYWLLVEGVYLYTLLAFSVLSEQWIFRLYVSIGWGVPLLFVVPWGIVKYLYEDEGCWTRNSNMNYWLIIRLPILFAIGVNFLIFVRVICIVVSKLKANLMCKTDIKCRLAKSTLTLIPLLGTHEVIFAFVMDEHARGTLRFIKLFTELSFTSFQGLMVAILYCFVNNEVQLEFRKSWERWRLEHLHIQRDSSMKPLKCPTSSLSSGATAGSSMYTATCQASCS
GLP1R inv ag: acts as inverse agonist at human GLP-1 receptor; HEK293 GLP-1R CRE-luciferase, luminescence, 24 h; GLP-1R form is constitutively active; Potency, µM (doses to about 38.3 µM), actives largely listed as inhibitors; 410,000 tested, 1.6% active; also: nearly all actives have a fitted effect of over 55% in size
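Readout was luciferase luminescence, measured 12 min after detection reagent at room temperature. Beforehand, GLP-1R reporter HEK293 cells had sat 12 h, then received compounds for 24 hr at 37 deg C.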
HEK293 tox: cytotoxicity counter-screen for GLP-1 receptor inverse agonists. HEK293 cAMP-luciferase reporter cells, luminescence, 24 h. Potency, µM (titrated, usually from 38.3 µM), usual class: inhibitors. 410,000 tested, 0.13% active;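 also: loss of luciferase light is scored as toxicity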
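Here, cytotoxicity is scored as loss of luminescence. The MLSMR collection was tested on cells seeded in medium containing 10% Nu serum, with a 24 hr compound exposure preceded by 12 hours of culture.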
Hits are given with their value; 0 = inactive; ? = inconclusive; - = not tested or not shown; [ ] = dose if it differs, or a comment. Shown are actives, neighbours in structure and some others; about 2.9% of the full set was active somewhere. Unless noted, calls follow the shape of the dose curve; as a rule, active = well fitted curve in the direction sought with a large enough effect; inconclusive = small, poorly fitted or top-dose-only effect, or another doubt; inactive = no such curve, though single readings can be large; an effect the other way counts as inactive or inconclusive.

SMILES | p53 reactivator | LDHA inh | ClpP mod | GLP1R ag | GLP1R inv ag | HEK293 tox
O=S(=O)(NCCc1csc2nc(-c3ccc(Cl)cc3)nn12)c1ccc(Oc2ccccc2)cc1 | - | 0 | 0 | - | 0 | 0
CN1CCN(C(=O)c2cc3c(C(F)(F)F)nn(C)c3s2)CC1 | 0 | 0 | 0 | 0 | 0 | 0
Oc1ccc2c(c1)oc1cc(O)ccc12 | ? | 0 | 32µM | 0 | 0 | 0
COc1ccccc1Nc1nc(-c2ccc3c(c2)CCC(=O)N3)cs1 | - | -31 | - | - | - | -
COc1cccc(N2CCN(C(=O)Cn3c(-c4cccs4)cc4ccccc43)CC2)c1 | - | 0 | 16µM | - | ? | 0
O=S(=O)(c1cccc(-c2cn3cc(Cl)ccc3n2)c1)N1CCOCC1 | 0 | 0 | 28.2µM | 0 | 0 | 0
CC12CCC(=O)N1c1c(sc3nc(N4CCOCC4)c4c(c13)CCCC4)C(=O)N2 (configuration not stated) | 0 | 0 | 25µM | 0 | 0 | 0
CN(C)CCNc1oc(-c2ccccc2Cl)nc1S(=O)(=O)c1ccccc1 | 0 | 0 | 0 | 0 | 3.2µM | 0
CCOc1ccccc1N(CC(=O)NC1CCCCC1)C(=O)c1nsc(Cl)c1Cl | 0 | 0 | - | 0 | 10µM | 0
O=C(C=C=Nc1ccccc1)C(=O)N=C=Cc1ccccc1 | 0 | 0 | - | 0 | ? | 13µM
COc1cc(NC(C)=O)c2ncccc2c1[N+](=O)[O-] | 0 | 0 | 22µM | 0 | 0 | 0[1.53 µM]
CCOc1ccc(NC(=S)N(Cc2ccc(Cl)cc2)Cc2ccco2)cc1 | 0 | 0 | 0 | 0 | 11µM | 0
CC1(OC(=O)C2CCCC2)C(=O)C=C2C=C(c3ccsc3)N(CCN3CCOCC3)C=C2C1=O (configuration not stated) | 0 | - | - | - | - | -
N#Cc1nc(-c2ccc(F)cc2)oc1NCCc1ccccc1 | - | 0 | - | - | - | -
Cc1ccc(NC(=O)COc2cccc(C)c2C)cc1S(=O)(=O)N1CCCCCC1 | 0 | 0 | - | 0 | ? | 0
Cc1ccccc1OC(=O)c1cc(-c2ccc3c(c2)OCCO3)on1 | - | 0 | 32µM | - | 0 | 0
NC(=S)NN=C1c2ccccc2-c2ccccc21 | 0 | 0 | 0 | 0 | ? | 1.4µM
COc1cccc(NC(=O)COc2c(C)[nH]ccc2=O)c1 | - | 0 | - | - | - | -
CN(C)CCCNC(=S)N1CCC(C(=O)c2ccc(Cl)cc2)CC1 | - | 0 | 0 | 0 | 2µM | 0
Cc1occc1-c1nnc(SCC(=O)Nc2ccccn2)o1 | 0 | 0 | - | 0 | 0 | ?
O=C(Cc1ccccc1)NN1C(=O)C2C3C=CC([C@@H]2C1=O)C31CC1 (some centres not stated) | 0 | 0 | 0 | 0 | 0 | 0
Cc1cc(/C=C2\SC(=S)NC2=O)c(C)[nH]1 | 0 | 0 | - | 0 | 0 | 0
CC1C2CC(C/C2=N\NC(N)=S)C1(C)C (configuration not stated) | - | 0 | - | - | - | -
O=c1[nH]c(NCCO)nc2c1C1(CCCC1)Cc1ccccc1-2 | 0 | 0 | 0 | 0 | 0 | 0
O=C(CSc1ccccc1)N1CCc2c([nH]c3ccccc23)C1c1ccc(F)cc1 (configuration not stated) | - | 0 | 0 | - | ? | 0
SMILES | p53 reactivator | LDHA inh | ClpP mod | GLP1R ag | GLP1R inv ag | HEK293 tox
CCN1CCN(c2cc3c(cc2F)c(=O)c(S(=O)(=O)c2ccc(OC)cc2)cn3CC)CC1 | - | 0 | 7.9µM | - | 0 | 0
COc1ccc(Cn2ccnc2SCC(=O)Nc2ccc(F)cc2F)cc1 | - | 0 | 0 | 0 | ? | 0
CC(C)NC1=C(Cl)C(=O)c2ccccc2C1=O | 0 | 0 | 0 | 0 | 0 | 5.6µM
Cc1cccc(-n2cc(CN3CCN(Cc4nccn4C)CC3)c(-c3cccc(F)c3)n2)c1 | 0 | 0 | 0 | 0 | 4.47µM | ?
COc1ccc(-c2ccc(C(=O)Nc3cccc(Oc4ccccc4)c3)c3occc23)c(C)c1 | - | 0 | 0 | 0 | 0 | 0
C=C(C)c1cccc(C(C)(C)NC(=O)N2CCN(c3ccc(OC)cc3)CC2)c1 | 0 | 0 | 32µM | 0 | ? | 0
COc1cc(-c2nnc(CSc3nnc(N)s3)o2)cc(OC)c1OC | 0 | 0 | 0 | 0 | 0 | 0
Cc1ccc(C2c3sc(=O)[nH]c3SC3C4CC(C5C(=O)N(C(C)C(=O)O)C(=O)C45)C23)cc1 (configuration not stated) | 0 | 0 | 0 | 0 | 0 | 0
COc1cccc(CNC(=O)CCS(=O)(=O)c2ccc3c(c2)oc(=O)n3C)c1 | 0 | 0 | 0 | 0 | 0 | 0
O=C(Cn1c(-c2ccccc2Cl)nc2ccccc21)Nc1cccc(Cl)c1 | 0 | 0 | 0 | 0 | 0 | 0
Cc1cc(Br)c2c(c1)C(O)(N1CCCCC1C)C(=O)N2 (configuration not stated) | 0 | 0 | 0 | 0 | 11µM | 0
Cc1ccc(C2CC(=O)NC(SCc3ccccc3)=C2C#N)cc1 (configuration not stated) | 0 | 0 | 0 | 0 | 8.9µM | 0
COC(=O)[C@H](C)NC(=O)Nc1ccccc1C(F)(F)F | 0 | 0 | 0 | 0 | 0 | 0
Cc1ccccc1NC(=O)/C(=C/c1ccco1)c1ccccc1 | 0 | 0 | 0 | 0 | ? | 0
Cc1ccc(N(CC(=O)N2CCc3ccccc32)S(=O)(=O)c2cccs2)cc1 | 0 | 0 | 0 | 0 | 10µM | 0
COc1ccc(-c2c(NC(=O)C(C)C)n(C)c3ccccc3c2=O)cc1 | 0 | 0 | 28µM | 0 | 0 | 0
C=CCOc1ccc(C=CC(=O)c2c(O)c(OC)c(OC)c(OC)c2OC)cc1 | - | 0 | 0 | 0 | 7.9µM | 0
CCc1ccc(CNC(=O)c2ccc(CSc3nc4ccncc4n3Cc3ccc(OC)cc3)cc2)cc1 | - | 0 | 0 | - | ? | 0
COc1ccc(CCN(Cc2cc3cc(C)ccc3[nH]c2=O)C(=O)N2CCCC2)cc1OC | 0 | 0 | 0 | 0 | 0 | 0
COc1ccc(Cn2c(SCc3ccc(C(=O)NCCc4ccccc4)cc3)nc3cccnc32)cc1 | - | 0 | 0 | - | 0 | 0
